{
  "source": "PubChem BioAssay AID1861",
  "about": "(The Scripps Research Institute Molecular Screening Center, 2009)",
  "note": "In all, about 290,000 compounds went through this assay and about 3,100 (1.1%) were called active. The sample holds actives, similar compounds and a random draw of the others, so the mix is not that of the screen. Values without a mark were called inactive. No stated cut-off is given here; in the data, active means inhibition above about 16% (passing the limit was not always enough); inactive means the rest.",
  "data": [
    {"target": "Neuropeptides B/W receptor type 1 (Homo sapiens) (UniProt P48145)", "sequence (P48145 whole entry, looked up)": "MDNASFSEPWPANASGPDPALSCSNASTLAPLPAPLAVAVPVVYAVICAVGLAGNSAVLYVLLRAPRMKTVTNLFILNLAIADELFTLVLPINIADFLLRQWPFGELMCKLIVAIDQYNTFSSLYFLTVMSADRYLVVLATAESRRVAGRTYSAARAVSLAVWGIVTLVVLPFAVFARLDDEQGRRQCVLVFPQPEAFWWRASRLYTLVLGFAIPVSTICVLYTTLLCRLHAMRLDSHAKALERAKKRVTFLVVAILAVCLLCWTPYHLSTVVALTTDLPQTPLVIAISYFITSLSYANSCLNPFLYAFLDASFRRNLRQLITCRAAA", "assay": "blockers of human neuropeptide B/W receptor 1 – cell-based, fluorescence, single concentration, primary screen (AID 1861);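 further: cells stimulated with the agonist NPW; 0% = agonist with vehicle and 100% = vehicle without agonist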", "conditions": "GPR7-expressing cells, fluorescence antagonist assay; at 4.4 µM; stronger effect = higher value", "values": [
      {"molecule": "Clc1ccc(C[n+]2cc(-c3ccccc3)n3c2CCC3)cc1", "inhibition": "-5.39%"},
      {"molecule": "Cc1nonc1NC(=O)c1oc2ccccc2c1C", "inhibition": "-9.19%"},
      {"molecule": "CN1CCN(c2ccccc2NC(=O)COc2ccc(C3CCCCC3)cc2)CC1", "inhibition": "-0.24%"},
      {"molecule": "CC(C)OC(=O)CN1C(=O)c2ccccc2C1=O", "inhibition": "20.4% (active)"},
      {"molecule": "CS(=O)(=O)N(CC(O)Cn1c2ccccc2c2ccccc21)c1cccc2ccccc12", "note": "(stereo not drawn)", "inhibition": "29% (active)"},
      {"molecule": "COc1cccc(OC)c1C(=O)NC(=S)Nc1ccc(N2CCOCC2)c(Cl)c1", "inhibition": "-6.83%"},
      {"molecule": "Cc1cc(-n2nc(C)cc2C)n2nc(C)c(-c3ccccc3)c2n1", "inhibition": "-6.35%"},
      {"molecule": "Cc1ccc(CNCc2ccc3c(c2)OCO3)c(C)c1", "inhibition": "-3.64%"},
      {"molecule": "O.O.O.O=S(=O)([O-])OC[C@H]1O[C@@H](O[C@]2(COS(=O)(=O)[O-])O[C@H](OS(=O)(=O)[O-])[C@@H](OS(=O)(=O)[O-])[C@@H]2OS(=O)(=O)[O-])[C@H](OS(=O)(=O)[O-])[C@@H](OS(=O)(=O)[O-])[C@@H]1OS(=O)(=O)[O-].[Al]", "inhibition": "-11%"},
      {"molecule": "CCOC(=O)Cn1c(CN(Cc2ccccc2)Cc2ccccc2)nc2c1c(=O)[nH]c(=O)n2C", "inhibition": "-9.45%"},
      {"molecule": "CC1CCCCN1CC(=O)NCc1ccc2c(c1)OCO2", "note": "(stereo not drawn)", "inhibition": "-3.99%"},
      {"molecule": "CCOC(=O)N1CCN(C(=O)C(C)NC(=O)c2ccco2)CC1", "note": "(stereo not drawn)", "inhibition": "-2.9%"},
      {"molecule": "Nc1cccc2c1C(=O)N(Cc1nnc(-c3ccccc3Br)o1)C2=O", "inhibition": "-16%"},
      {"molecule": "CC(C)CC(CCc1ccccc1)OS(N)(=O)=O", "note": "(stereo not drawn)", "inhibition": "-8.91%"},
      {"molecule": "CCOC(=O)C1=C(C)NC(C)=C(C(=O)OCC)C1c1ccccn1", "inhibition": "18.9% (active)"},
      {"molecule": "CN(C)CCCN(C(=O)c1ccc(S(=O)(=O)N2CCCc3ccccc32)cc1)c1nc2ccc(F)cc2s1", "inhibition": "41.8% (active)"},
      {"molecule": "CCN1CCN(c2c(Cl)cccc2NC(=O)c2ccc(Br)o2)CC1", "inhibition": "23.7% (active)"},
      {"molecule": "Cc1ccccc1N1CC(C(=O)Nc2ccc3c(c2)OCO3)CC1=O", "note": "(stereo not drawn)", "inhibition": "-9.07%"},
      {"molecule": "O=C(Cc1ccccn1)c1ccc(O)cc1O", "inhibition": "1.18%"},
      {"molecule": "Cn1nccc1/C=N\\NC(=O)c1ccc(Cl)cc1", "inhibition": "-6.59%"},
      {"molecule": "NNC(=O)CSc1nnc(-c2ccccc2)n1-c1ccccc1", "inhibition": "25.5%"},
      {"molecule": "CCC1=Nc2cc(C(=O)NCCCN3CCOCC3)ccc2Sc2ccc(Br)cc21", "inhibition": "0.03%"},
      {"molecule": "CC1=C(C(=O)OC(C)(C)C)C(c2ccc(Br)cc2)NC(=O)N1CCCC(=O)O", "note": "(stereo not drawn)", "inhibition": "-5.35%"},
      {"molecule": "CC(NCc1ccccc1OC1CCCC1)c1ccccc1", "note": "(stereo not drawn)", "inhibition": "30.2% (active)"},
      {"molecule": "O=C(NCCc1ccccn1)c1cccnc1Oc1ccc(Cl)cc1", "inhibition": "-10.8%"},
      {"molecule": "O=C(NCCc1c[nH]c2ccccc12)C1CCN(Cc2ccc(Br)cc2)CC1", "inhibition": "6.85%"},
      {"molecule": "O=C(Nc1ccccc1Cl)/C(Cl)=C(\\Cl)S(=O)c1ccccc1", "note": "(stereo not drawn)", "inhibition": "23.4% (active)"},
      {"molecule": "CC1(C)CC(N2CCN(C(c3ccccc3)c3ccccc3)CC2)=CC(=[N+]2CCCCC2)C1", "inhibition": "66% (active)"},
      {"molecule": "Cc1cccc(CS(=O)(=O)c2ncc(Cl)c(C(=O)Nc3ccc(F)cc3)n2)c1", "inhibition": "39.8% (active)"},
      {"molecule": "CC(=O)c1ccc(NC(=S)NC(=O)CC(C)C)cc1", "inhibition": "-3.47%"},
      {"molecule": "Cc1cc(=O)oc2c(C)c(OCC(=O)NCCc3ccc(S(N)(=O)=O)cc3)ccc12", "inhibition": "9.11%"},
      {"molecule": "CCOC(=O)C1(CCOC)CCN(Cc2cc3ccccc3s2)CC1", "inhibition": "-2.08%"},
      {"molecule": "CCC1C(=O)NCCN1C(=O)c1ccc2nc(Cc3ccc(OC)cc3)oc2c1", "note": "(stereo not drawn)", "inhibition": "10.3%"},
      {"molecule": "COc1cccc(CNS(=O)(=O)c2ccc3c(c2)CC(C)N3C(=O)C2CCC2)c1", "note": "(stereo not drawn)", "inhibition": "17.9%"},
      {"molecule": "COc1ccc(-c2nc3c(s2)CCc2onc(-c4ccc(OC)cc4)c2-3)cc1", "inhibition": "-14.6%"},
      {"molecule": "O=C(C1CC(=O)N(c2ccc(Br)cc2)C1)N1CCCC1", "note": "(stereo not drawn)", "inhibition": "-7.92%"},
      {"molecule": "CC(=O)Nc1ccc(S(=O)(=O)N(C)CC(=O)NCCC2=CCCCC2)cc1", "inhibition": "26.4% (active)"},
      {"molecule": "COc1ccc(N(CC(=O)NCCSCc2cccc(Cl)c2)S(C)(=O)=O)cc1", "inhibition": "-4.13%"},
      {"molecule": "COc1ccc(C(CCNCc2ccccc2F)c2ccc(F)cc2)cc1", "note": "(stereo not drawn)", "inhibition": "27.6% (active)"},
      {"molecule": "COc1ccc(C(=O)CN2C(=O)NC(C)(c3ccc(C)cc3)C2=O)cc1OC", "note": "(stereo not drawn)", "inhibition": "22.6%"},
      {"molecule": "S=C(NCCc1ccccc1)Nc1ccccc1", "inhibition": "21.5% (active)"},
      {"molecule": "O=[N+]([O-])c1cccc(/C=N/Nc2ncc(Br)cn2)c1", "inhibition": "-6.1%"},
      {"molecule": "O=C(COc1ccc(Cl)cc1Cl)NCCCNC(=O)c1cnccn1", "inhibition": "-1.6%"},
      {"molecule": "CCC(=O)c1ccc(N2CCN(C(=O)c3cc([N+](=O)[O-])ccc3F)CC2)c(F)c1", "inhibition": "8.34%"},
      {"molecule": "O/N=C(\\C[n+]1ccccc1)c1ccc(Br)cc1", "inhibition": "5.69%"},
      {"molecule": "Cc1ccc(N(Cc2ccccc2O)C(=O)c2ccccc2F)cc1", "inhibition": "-15.3%"},
      {"molecule": "CCS(=O)(=O)Nc1ccc(C2=NN(S(=O)(=O)c3ccc(F)cc3)C(c3ccco3)C2)cc1", "note": "(stereo not drawn)", "inhibition": "1.02%"},
      {"molecule": "O=C(Cc1cccs1)NCc1cccc(C(F)(F)F)c1", "inhibition": "5.08%"},
      {"molecule": "COc1ccc(S(=O)(=O)NCCc2c[nH]c3ccccc23)cc1OC", "inhibition": "-6.73%"},
      {"molecule": "COc1ccccc1OCCOc1ccc(/C=C2\\C(=N)N3N=C(C)SC3=NC2=O)cc1", "inhibition": "21%"},
      {"molecule": "COC(=O)c1cc(S(=O)(=O)Nc2ccc(C)c(F)c2)c[nH]1", "inhibition": "4.7%"},
      {"molecule": "O=c1oc2ccccc2c(CNc2ccccc2)c1[N+](=O)[O-]", "inhibition": "6.62%"},
      {"molecule": "Cc1cc(-c2ccccc2)n2nc(C)c(-c3ccccc3)c2n1", "inhibition": "-10.5%"},
      {"molecule": "CCOc1ccc2nc(N(CCCN(C)C)C(=O)c3ccc(C(=O)c4ccccc4)cc3)sc2c1", "inhibition": "6.16%"},
      {"molecule": "CC1(C)CC(N(Cc2ccccc2)C(=O)Cc2ccccc2)CCO1", "note": "(stereo not drawn)", "inhibition": "-11.1%"},
      {"molecule": "CCOc1ccc(Cn2nnc(C(=O)NCc3ccccc3)c2N)cc1", "inhibition": "35.9% (active)"},
      {"molecule": "N#CC1=C(SCc2ccccc2)NC(=O)C(C#N)C12CCCC2", "note": "(stereo not drawn)", "inhibition": "-8.17%"},
      {"molecule": "CCOC(=O)CNC(=O)/C=C/c1c(Cl)cccc1Cl", "inhibition": "10.2%"},
      {"molecule": "CCc1ccc(S(=O)(=O)Nc2cc3c(cc2N2CCCCC2)n(C)c(=O)c(=O)n3C)cc1", "inhibition": "4.78%"},
      {"molecule": "Cc1cccc(NC(=O)COC(=O)CCc2ccccc2)c1C", "inhibition": "-16.3%"},
      {"molecule": "O=C(CSc1nnc(-c2ccco2)o1)NCC(=O)c1ccccc1", "inhibition": "37.5% (active)"},
      {"molecule": "O=C(Nc1ccc(Br)cc1F)C1CC(=O)N(C2CCCCC2)C1", "note": "(stereo not drawn)", "inhibition": "-3.95%"},
      {"molecule": "CC1CC(=O)N(CC(=O)Nc2cccc(Cl)c2)c2ccccc2S1(=O)=O", "note": "(stereo not drawn)", "inhibition": "0.41%"},
      {"molecule": "O=C(c1cc(COc2ccc(F)c(F)c2)on1)N1CCOCC1", "inhibition": "1.79%"},
      {"molecule": "Cc1ccc(N2C(=O)C3C4C=CC(CC4)C3C2=O)cc1Cl", "note": "(stereo not drawn)", "inhibition": "-5.89%"},
      {"molecule": "Cc1cc(NC(=O)CSc2nnc(Nc3ccccc3F)s2)no1", "inhibition": "-3.75%"},
      {"molecule": "Fc1ccc2[nH]c3c(N4CCSCC4)ncnc3c2c1", "inhibition": "-5.82%"},
      {"molecule": "Cc1cc(C)cc(OCC(=O)NC(C)c2ccccc2)c1", "note": "(stereo not drawn)", "inhibition": "-3.54%"},
      {"molecule": "Brc1c(CSc2nncc3ccccc23)nc2ccccn12", "inhibition": "-2.42%"},
      {"molecule": "Cc1ccccc1CN1C(=O)c2ccccc2Sc2ccc(C(=O)NCCCN3CCOCC3)cc21", "inhibition": "24.2% (active)"},
      {"molecule": "O=C(CN(C(=O)CNC(=O)c1cccs1)c1cccc(F)c1)NC1CCCCC1", "inhibition": "7.46%"},
      {"molecule": "CC1=CCC2C(=O)N(c3cccc(C(=O)NC(C)c4ccccc4)c3)C(=O)C2C1", "note": "(stereo not drawn)", "inhibition": "0.74%"},
      {"molecule": "CN1CCN(c2ccc(S(=O)(=O)N3CCCCC3)cc2NC(=O)Cc2ccccc2F)CC1", "inhibition": "1.52%"},
      {"molecule": "COc1ccc(S(=O)(=O)n2cnc3ccccc32)c(C)c1", "inhibition": "-5.76%"},
      {"molecule": "Cc1cccc(NC(=O)CSc2nnc(-c3ccco3)o2)c1", "inhibition": "2.82%"},
      {"molecule": "CCn1c(CC(=O)Nc2ccccc2)nnc1SCC(=O)N1CCOCC1", "inhibition": "-9.92%"},
      {"molecule": "O=S(=O)(Nc1ccc2[nH]ncc2c1)c1ccccc1Cl", "inhibition": "6.14%"},
      {"molecule": "COC(=O)c1ccc(C(=O)NC2CC(C)(C)Cc3c2cnn3-c2ccc(F)cc2)nc1", "note": "(stereo not drawn)", "inhibition": "18.2%"},
      {"molecule": "CCNc1c(NS(=O)(=O)c2ccc(C3CCCCC3)cc2)c(=O)oc2ccccc12", "inhibition": "12.2%"},
      {"molecule": "O=C(NCCCN1CCOCC1)c1ccc2c(c1)N(Cc1cccc(F)c1)C(=O)c1ccccc1S2", "inhibition": "24.4% (active)"},
      {"molecule": "Cc1ccc(NC(=O)NC(=O)c2ccccc2)cc1F", "inhibition": "-0.7%"},
      {"molecule": "O=C(NC(Nc1nc2ccc([N+](=O)[O-])cc2s1)(C(F)(F)F)C(F)(F)F)c1ccccc1", "inhibition": "27.1% (active)"},
      {"molecule": "CCCNC(=O)C(=O)Nc1cc2c3c(c1)CCC(=O)N3CCC2", "inhibition": "-11.2%"},
      {"molecule": "CCN(CCn1cccn1)Cc1nc(-c2ccc(C(=O)OC)cc2)no1", "inhibition": "9.06%"},
      {"molecule": "Cc1cc2c(cc1C)N(Cc1ccccc1)C1=NCCCN12", "inhibition": "23.7% (active)"},
      {"molecule": "COc1ccc(CC(=O)NC(C)CCc2ccccc2)cc1", "note": "(stereo not drawn)", "inhibition": "-6.45%"},
      {"molecule": "CCC(=O)NC(Nc1nc2ccc(C)cc2s1)(C(=O)OC)C(F)(F)F", "note": "(stereo not drawn)", "inhibition": "-6.22%"},
      {"molecule": "CC(C)c1ccc(C(=O)OC2CCOC2=O)cc1", "note": "(stereo not drawn)", "inhibition": "-10.7%"},
      {"molecule": "Cc1cc(N/N=C\\c2ccc(Br)cc2)nc(-n2nc(C)cc2C)n1", "inhibition": "-2.3%"},
      {"molecule": "COc1ccc([N+](=O)[O-])cc1N(CC(O)CN(CC(C)C)CC(C)C)S(=O)(=O)c1ccc(C)cc1", "note": "(stereo not drawn)", "inhibition": "21.7% (active)"},
      {"molecule": "Cc1ccc(NC(=O)C/C(N)=N/O)cc1Cl", "inhibition": "-9.83%"},
      {"molecule": "COc1cccc(C2CC(c3ccccc3)=NN2S(=O)(=O)c2ccccc2)c1OC", "note": "(stereo not drawn)", "inhibition": "19.8% (active)"},
      {"molecule": "O=C(/C=C/c1cccc([N+](=O)[O-])c1)N1CCN(Cc2ccccc2)CC1", "inhibition": "33.7%"}
    ]}
  ]
}
